Test results from PubChem BioAssay AID743364 (National Center for Advancing Translational Sciences (NCATS), 2014).
Calls of active or inactive are those of the source. Calls follow the shape of the dose curve; as a rule, active = well fitted curve in the direction sought with a large enough effect; inactive = no such curve, though single readings can be large or run the other way.

Assay: qHTS profiling of inhibitors of Plasmodium falciparum (3D7) proliferation (acoustic dispense)
Details: P. falciparum 3D7 in erythrocytes, SYBR Green, 72 h; series mostly up to 49.8 µM

outcome, inactive:
Cc1cn[nH]c1
COc1cc([C@@H]2c3cc4c(cc3[C@@H](O[C@@H]3O[C@@H]5CO[C@@H](c6cccs6)O[C@@H]5[C@H](O)[C@@H]3O)[C@H]3COC(=O)[C@H]23)OCO4)cc(OC)c1O
CN[C@@H](C)C(=O)N[C@H]1CCCC[C@H]2CC[C@@H](C(=O)N[C@@H](c3ccccc3)c3cn(CCCCc4ccc(CCCCn5cc([C@@H](NC(=O)[C@@H]6CC[C@@H]7CCCC[C@H](NC(=O)[C@H](C)NC)C(=O)N76)c6ccccc6)nn5)cc4)nn3)N2C1=O
COc1ccc2nc3cc(Cl)ccc3c(Nc3cc(CN4CCCC4)c(O)c(CN4CCCC4)c3)c2n1
O=C1C(=O)c2ccccc2C(O)=C1C1CCC(c2ccc(Cl)cc2)CC1 (stereo not given)
Cc1nc2c(C#N)cccc2n1-c1ccc(C(=O)NC2CC2)s1
CCC(=O)N1CCN(c2ccc(-n3c(=O)ccc4cnc5ccc(-c6cnc7ccccc7c6)cc5c43)cc2C(F)(F)F)CC1
CC[C@]1(O)C[C@H]2CN(CCC3=c4ccccc4=N[C]3[C@@](C(=O)OC)(c3cc4c(cc3OC)N(C)[C@H]3[C@@](O)(C(N)=O)[C@H](O)[C@]5(CC)C=CCN6CC[C@]43[C@@H]65)C2)C1
CSc1cccc(Nc2ncc3cc(-c4c(Cl)cccc4Cl)c(=O)n(C)c3n2)c1
C#Cc1cccc(Nc2ncnc3cc(OC)c(OCCCCCCC(=O)NO)cc23)c1
C[C@H]1c2cccc(O)c2C(O)=C2C(=O)[C@]3(O)C(O)=C(C(N)=O)C(=O)[C@@H](N(C)C)[C@@H]3[C@@H](O)[C@@H]21
Clc1ccc2c(N3CCN(CCCN4CCN(c5ccnc6cc(Cl)ccc56)CC4)CC3)ccnc2c1
O=C(Nc1ccc([N+](=O)[O-])cc1Cl)c1cc(Cl)ccc1O
C=CCNc1c(O)cc2c(O)c1C[C@@H](C)C[C@H](OC)[C@@H](O)[C@@H](C)C=C(C)[C@H](OC(N)=O)[C@@H](OC)C=CC=C(C)C(=O)N2
CC(C)Oc1cc(Nc2nc(N[C@@H](C)c3ccc(F)cn3)ncc2Cl)[nH]n1
C[C@@H](Oc1ccc2[nH]nc(C=Cc3cnn(CCO)c3)c2c1)c1c(Cl)cncc1Cl
COc1ncc(-c2ccc3nccc(-c4ccnnc4)c3c2)cc1NS(=O)(=O)c1ccc(F)cc1F
OB1OCc2cc(F)ccc21
Cc1cn(-c2cc(NC(=O)c3ccc(C)c(Nc4nccc(-c5cccnc5)n4)c3)cc(C(F)(F)F)c2)cn1
COc1cc2c(Oc3ccc(NC(=O)C4(C(=O)Nc5ccc(F)cc5)CC4)cc3F)ccnc2cc1OCCCN1CCOCC1
Cn1c(=O)c(-c2c(Cl)cccc2Cl)cc2cnc(Nc3cccc(C(=O)O)c3)nc21
Cc1ccc([N+](=O)[O-])cc1S(=O)(=O)N(C)N=Cc1cnc2ccc(Br)cn12
CCN(CC)CCNC(=O)c1c(C)[nH]c(C=C2C(=O)Nc3ccc(F)cc32)c1C
CN(Cc1cnc2nc(N)nc(N)c2n1)c1ccc(C(=O)N[C@@H](CCC(=O)O)C(=O)O)cc1
CC(C=CC(=O)NO)=C[C@@H](C)C(=O)c1ccc(N(C)C)cc1
